About 14,000 (4.5%) of roughly 310,000 compounds showed an effect of 50% or more. Effects have a minus sign here. The full list was thinned out, with strong results kept by preference.
What follows are molecules tested against human ether-à-go-go-related gene (hERG) potassium channel (human, UniProt Q12809) (assay: primary screen, population patch clamp on CHO cells stably expressing hERG; higher = less effect of the substance).
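Also: peak tail current of the secondary pulse compared with the same well before compound.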

Chain of human ether-à-go-go-related gene (hERG) potassium channel (Q12809 whole entry, looked up): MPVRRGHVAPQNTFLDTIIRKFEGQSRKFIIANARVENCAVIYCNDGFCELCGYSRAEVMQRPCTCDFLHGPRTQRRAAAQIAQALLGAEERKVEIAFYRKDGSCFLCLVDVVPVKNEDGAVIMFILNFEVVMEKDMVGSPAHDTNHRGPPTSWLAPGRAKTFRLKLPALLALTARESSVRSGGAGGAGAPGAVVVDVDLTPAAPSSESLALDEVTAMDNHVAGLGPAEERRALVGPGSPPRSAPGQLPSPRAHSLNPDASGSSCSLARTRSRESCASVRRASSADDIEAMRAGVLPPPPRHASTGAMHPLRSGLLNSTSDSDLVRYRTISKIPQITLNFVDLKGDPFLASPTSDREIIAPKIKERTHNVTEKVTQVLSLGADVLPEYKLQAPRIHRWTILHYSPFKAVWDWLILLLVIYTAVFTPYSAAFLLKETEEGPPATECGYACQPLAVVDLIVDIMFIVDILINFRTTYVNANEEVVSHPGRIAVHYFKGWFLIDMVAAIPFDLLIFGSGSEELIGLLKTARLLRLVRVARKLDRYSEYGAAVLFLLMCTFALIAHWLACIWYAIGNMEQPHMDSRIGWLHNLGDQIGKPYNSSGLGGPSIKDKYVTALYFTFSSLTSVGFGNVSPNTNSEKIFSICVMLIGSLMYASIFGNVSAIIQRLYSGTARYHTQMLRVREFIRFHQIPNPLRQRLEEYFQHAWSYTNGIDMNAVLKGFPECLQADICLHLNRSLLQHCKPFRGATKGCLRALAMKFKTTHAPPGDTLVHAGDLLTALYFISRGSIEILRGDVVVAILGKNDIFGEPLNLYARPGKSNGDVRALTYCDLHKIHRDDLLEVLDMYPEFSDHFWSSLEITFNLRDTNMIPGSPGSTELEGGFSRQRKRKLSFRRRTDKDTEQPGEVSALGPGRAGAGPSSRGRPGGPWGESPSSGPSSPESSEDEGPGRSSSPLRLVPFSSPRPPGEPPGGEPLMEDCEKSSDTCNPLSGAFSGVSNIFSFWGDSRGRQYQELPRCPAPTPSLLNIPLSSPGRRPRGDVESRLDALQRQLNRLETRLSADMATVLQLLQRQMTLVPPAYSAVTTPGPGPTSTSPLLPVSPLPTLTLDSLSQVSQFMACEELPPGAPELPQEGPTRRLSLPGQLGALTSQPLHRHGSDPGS

SMILES | hERG current change (%, negative = inhibition) at 10uM [%]
CCCn1c(=N)n(CC(=O)c2cccs2)c2ccccc21 | -22
Cc1nn(-c2ccccc2)c(C)c1C(=O)OCC(=O)Nc1ccccc1 | -7.85
COc1ccc(/C=N/Nc2ncc(C(F)(F)F)cc2Cl)c(OC)c1OC | -1.15
NC(=O)C1CCCN(CC(=O)Nc2ccccc2C(=O)NC2CC2)C1 (stereo not drawn) | -10.7
CCc1ccc(N2CCN(CCNC(=O)Nc3ccc(OC)cc3)CC2)cc1 | -29.9
Cc1ccc(-c2noc(Cn3cc(S(=O)(=O)N4CCCC4)ccc3=O)n2)cc1 | 8.62
O=C(COC(=O)Cc1cn2ccsc2n1)NCc1ccc2c(c1)OCO2 | -15.2
Nc1cc(=O)[nH]c(SCc2nnnn2-c2ccc(Cl)cc2)n1 | 4.04
O=c1c2c3c(sc2n(CCN2CCCC2)c(=O)n1Cc1ccccc1)CCCCC3 | -34.7
COC(=O)/C=C1\SC(=Nc2ccccc2)NC1=O | 9.64
CCOc1ccc(Nc2nc(N)c3ccccc3n2)cc1.Cl | -41.8
CCN(CC)CCN(C(=O)c1ccc2c(c1)OCCO2)c1nc2cc3c(cc2s1)OCO3.Cl | -67.3
COc1cccc2cc(/C(=N/O)c3ccc(Br)cc3)oc12 | 5.41
O=C(c1cccc([N+](=O)[O-])c1)c1ccc2c(c1)OCCOCCOCCOCCO2 | -69.8
C/C(=N\NC(=O)CN1CCN(Cc2ccccc2)CC1)c1cccs1 | -50.9
CN1CCN(Cc2nc3ccccc3c(=O)n2Cc2nc(-c3ccccc3F)cs2)CC1 | -71
COc1ccc(N2CCN(CCCNC(=O)c3ccc(CS(=O)(=O)c4ccc(OC)cc4)o3)CC2)cc1 | -68.9
CCOC(=O)C1(CC2CC2)CCN(C(=O)c2cc(OC)nc3ccccc23)CC1 | -12.9
O=C(Nc1ccc(N2CCOCC2)c(F)c1)c1cccs1 | 1.9
COc1ccc(-n2ncc3c2CC(C)(C)CC3NC(=O)CCC2=NNC(=O)CC2)cc1 (stereo not drawn) | 15.8
C=CCn1c(=O)c2ccccc2n2c(SCc3nc4ccccc4s3)nnc12 | -34.4

SMILES | hERG current change (%, negative = inhibition) at 10uM [%]
COc1ccccc1N1CCN(C(=O)C2CCCN(S(=O)(=O)c3ccc(C)cc3)C2)CC1 (stereo not drawn) | -38.3
CCOC(=O)C1(CCOc2ccccc2)CCN(Cc2cnc(C)[nH]2)CC1 | -48.3
COc1cc2nc(-c3cccs3)oc(=O)c2cc1OC | 4.77
COCCN1CC(=O)N2C(c3cccc(OC)c3)c3[nH]c4ccccc4c3C[C@H]2C1=O (stereo partly drawn) | -38.6
Cc1sc2nc(CN3CCCCC3)nc(N3CCN(C(=O)c4ccco4)CC3)c2c1C | -75
CCN1CCN(c2ccc(S(=O)(=O)N3CCCCC3)cc2NC(=O)c2cccc(NC(C)=O)c2)CC1 | -71.3
COc1ccc(OC)c(CN2CCN(S(=O)(=O)c3ccccc3)CC2)c1 | -79.2
Cl.O=C(c1ccco1)N1CCN(C(c2ccc(F)cc2)c2nnnn2Cc2cccs2)CC1 (stereo not drawn) | -57
Cc1cccc(NC(=O)CCc2c(C)nn(-c3ccc(N4CCOCC4)nn3)c2C)c1 | 3.98
CCOC(=O)C1CCCN(C(=O)c2cc(-c3ccc(C)cc3)nc3ccccc23)C1 (stereo not drawn) | -37.6
CCC(C)NC(=O)C1c2ccccc2C(=O)N1Cc1cc(OC)ccc1OC (stereo not drawn) | 9.25
CC(C)c1csc(CN2CCC(CO)(Cc3ccccc3)CC2)n1 | -9.39
CCOc1ccc(NC(=O)Cn2cc(C(=O)CC)c3ccccc32)cc1 | 14.7
O=C(Nc1cccnc1)/C(N=Nc1ccc(Cl)c(C(F)(F)F)c1)=C(\O)c1ccccc1 | 29.3
Cc1noc(C)c1COc1ccccc1C(=O)NC1CCC(C)CC1 (stereo not drawn) | 0.497
O=C(NCCS(=O)(=O)N1CCN(c2ccccc2)CC1)c1ccc(Br)o1 | -5.85
O=C(NCCc1ccc(Cl)cc1)C1CCCN(S(=O)(=O)N2CCCCCC2)C1 (stereo not drawn) | -18.7
Cc1nc2c(c3c1[nH]c1ccccc13)C(=O)CC(C)(C)C2 | -0.41
CCCN1CCN(C(=O)c2cn(CC(C)C)c(=O)c3cc(OC)c(OC)cc23)CC1 | -41.1
CC(NS(C)(=O)=O)C(c1cccs1)N1CCN(c2ccccc2F)CC1 (stereo not drawn) | 6.04
COc1ccc(NC(=O)N2CCN(c3ccc([N+](=O)[O-])cc3)CC2)cc1OC | -73.2

SMILES | hERG current change (%, negative = inhibition) at 10uM [%]
CN(C)c1ccc(S(=O)(=O)N2CCCCC2)cc1NC(=O)CCNC(=O)c1ccc(Cl)cc1 | -27.4
COCC(=O)Nc1cc(=O)n(C)c(=O)n1C | 4.94
CCCCC(=O)N/N=C/c1c(O)n(CCc2ccccc2)c(=O)[nH]c1=O | 18.3
CCc1ccc2c(CN3CCc4cc(OC)c(OC)cc4C3)cc(=O)oc2c1 | -66
O=C(/C=C/c1ccccc1)OCC(=O)N1CCCC1 | 0.185
O=C(OC(C(=O)c1c[nH]c2ccccc12)c1ccccc1)c1cnccn1 (stereo not drawn) | 1.77
O=C(Cn1nnc(-c2ccccc2)n1)c1ccccc1 | 7.22
C/C=C(/C)C(=O)OC1c2c(ccc3ccc(=O)oc23)OC(C)(C)C1OC(=O)/C(C)=C\C (stereo not drawn) | -12.3
COC(=O)C1NN=C(C(=O)c2ccc(Br)cc2)C1c1cccc(Br)c1 (stereo not drawn) | 2.42
COCCN(CCOC)c1nc(-c2ccccc2)nc2ccccc12 | -68.2
Cc1cccc(CN(C)CCc2ccccn2)c1 | -15.3
C=CCNC(=O)C1CCCN(S(=O)(=O)c2ccc(-n3cnnn3)cc2)C1 (stereo not drawn) | -27.5
COC(=O)Nc1nc(-c2ccc(F)cc2)c(C)s1 | 14.5
COc1ccccc1CN1CCCC(C(=O)N2CCCCC2)C1.O=C(O)C(=O)O (stereo not drawn) | 10.6
COc1ccc(N(C(=O)c2csnn2)C(C(=O)NC2CCCC2)c2ccccc2)cc1 (stereo not drawn) | -9.35
CCOc1ccc2nc(N(CCN(C)C)C(=O)/C=C/c3cccs3)sc2c1.Cl | 4.24
CCn1cc(C(=O)NCC(OC)OC)c(=O)c2cc(S(=O)(=O)N3CCCC3)ccc21 | 10.3
CCN1C(c2ccc(F)cc2)=CS/C1=C(\C#N)c1nnc2n1-c1ccccc1SC2 | -58.9
COc1ccc(C(=O)Nc2ccc(Cl)cc2C(=O)NCc2ccco2)cc1 | -0.702
Cc1ccc(S(=O)(=O)N(C)C)cc1NC(=O)COC(=O)CCC1CCCCC1 | 2.99
O=C(NCCc1nc2ccccc2[nH]1)c1cc([N+](=O)[O-])cc([N+](=O)[O-])c1 | -8.57

SMILES | hERG current change (%, negative = inhibition) at 10uM [%]
CN(Cc1ccccc1OCCO)CC1CCCN(CCc2ccc(Cl)cc2)C1 (stereo not drawn) | -66.9
Cc1cccc(N2CC(C(=O)O)CC2=O)c1 (stereo not drawn) | -15.2
Cc1cccc(C(=O)OCC(=O)c2c(N)n(CC(C)C)c(=O)n(C)c2=O)c1O | -15.2
CCNC(=S)N1CCN(CCN=CC2=C(O)CC(C)(C)CC2=O)CC1 | -9.75
CN(C)/C=C1\C(=O)NN=C1C(F)(F)F | 4.44
Cc1ccc2oc(=O)c3cc(C(=O)NCCN4CCN(C)CC4)sc3c2c1 | -18.2
Cc1nc2ccc(N)cc2c(=O)n1Cc1ccc(Cl)cc1 | -11.4
Cc1ccc(C(=O)NCc2ccncc2)cc1S(=O)(=O)N1CCCCC1 | -30.5
CN(CC(=O)N1CCN(c2cccc(Cl)c2)CC1)S(=O)(=O)c1cccs1 | -32.9
CN(CCNC(=O)c1cc2c(-c3ccccc3F)nn(C)c2s1)C1CCCCC1 | -50.8
CC(NS(=O)(=O)c1ccc(Br)cc1)C(c1cccs1)N1CCN(C)CC1 (stereo not drawn) | -53.2
O=C1Nc2ccccc2N(O)N1c1ccc(S(=O)(=O)N2CCCCCC2)cc1 | 1.75
COc1ccc(/C=N/NC(=O)c2ccccc2O)cc1CN1CCOCC1 | -12.8
O=C(CNS(=O)(=O)c1ccccc1)NCC(=O)OCc1ccccc1F | 13.7
CCOCCn1c(CN(Cc2ccccc2)Cc2ccccc2)nc2c1c(=O)n(C)c(=O)n2C | -45.6
CCn1cc(CN2CCC(n3nccc3NC(=O)c3ccc(OC)cc3)CC2)cn1 | -4.16
CCOc1cc2[nH]c(=O)n(CCCN3CCCC3=O)c(=O)c2cc1OCC | -6.1
COc1cc(-c2cc(C(=O)Nc3ccc(S(N)(=O)=O)cc3)c3ccccc3n2)cc(OC)c1OC | 29.2
Clc1ccc(OCCCN2CCCC2)cc1Cl.O=C(O)C(=O)O | -67.7
CN1CCN(C(=O)/C(=C/c2ccccc2Cl)NC(=O)c2ccccc2)CC1 | -10.8
C[n+]1c2n(c3ccccc31)N=C(c1ccc(-c3ccccc3)cc1)CS2.[Br-] | -79.7
